Experimental data taken from PubChem BioAssay AID720597 (Broad Institute, 2013).
Potency and affinity values are given separately.

What follows are compounds tested against NAD-dependent protein deacylase sirtuin-5, mitochondrial (Homo sapiens) (UniProt Q9NXA8) (assay: blockers of sirtuin-5 peptide desuccinylation – biochemical, fluorescence imaging, cherry-pick, set 6, dose response (AID 720597;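 also: lower AMC signal can also come from blocking the trypsin step; 0% = median of neutral control wells and -100% = median of positive control wells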)). Details: Purified SirT5, succinyl-peptide-AMC/trypsin fluorescence; series mostly up to 15 µM; activity change, negative = inhibition: at the top concentration;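 active = fitted half-maximal dose no more than twice the top valid tested dose, for compounds that lower signal; inconclusive = fit invalid, or curve flat with activity between -70 and -30; inactive = potency past limit, curve flat within ±30, or signal increasing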.
Chain of NAD-dependent protein deacylase sirtuin-5, mitochondrial (Homo sapiens) (Q9NXA8 whole entry, looked up): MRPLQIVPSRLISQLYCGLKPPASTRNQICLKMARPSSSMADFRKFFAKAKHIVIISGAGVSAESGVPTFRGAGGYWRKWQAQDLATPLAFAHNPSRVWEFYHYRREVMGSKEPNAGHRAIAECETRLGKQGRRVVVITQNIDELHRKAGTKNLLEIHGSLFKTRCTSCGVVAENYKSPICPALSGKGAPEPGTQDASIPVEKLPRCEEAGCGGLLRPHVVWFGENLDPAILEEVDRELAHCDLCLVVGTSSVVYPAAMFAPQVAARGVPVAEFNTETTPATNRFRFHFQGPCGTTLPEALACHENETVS

Activity change, negative = inhibition, inactive:
C[C@H]1CN([C@@H](C)CO)S(=O)(=O)c2ccc(C#Cc3ccc(F)cc3)cc2O[C@@H]1CN(C)S(C)(=O)=O 8.38%, C[C@@H]1CCCCO[C@@H](CN(C)Cc2ccc(Cl)c(Cl)c2)[C@H](C)CN([C@@H](C)CO)C(=O)c2cc(NS(=O)(=O)c3cccs3)ccc2O1 14.7%, COCCNC(=O)c1cc2c(c(-c3cccc(-c4cccc(F)c4)c3)n1)[C@H](CCO)N([S@@](=O)C(C)(C)C)C2 -5.5%, Cc1ccc(-c2cnc3c(c2)C(=O)N([C@@H](C)CO)C[C@H](C)[C@@H](CN(C)C(=O)c2cccnc2)O3)cc1 23%, CCCC#Cc1ccc([C@H]2[C@@H](CO)N3CCCCN(S(=O)(=O)Cc4ccccc4)C[C@H]23)cc1 -4.47%, COc1ccc(C#Cc2ccc([C@H]3[C@H]4CN(C(=O)c5cccnc5)CC(=O)N4[C@H]3CO)cc2)cc1 -7.27%, CC(C)[C@@H](C)NC(=O)N(C)C[C@@H]1OCc2ccccc2-c2c(n(C)c3ccccc23)C(=O)N([C@@H](C)CO)C[C@@H]1C -18.6%, C[C@@H]1CN([C@H](C)CO)C(=O)c2cccc(N(C)C)c2O[C@@H]1CN(C)C(=O)NC1CCCCC1 -11.7%, C[C@@H]1CN([C@@H](C)CO)S(=O)(=O)c2ccc(C#Cc3cccc(F)c3)cc2O[C@H]1CN(C)S(=O)(=O)c1ccccc1F 32.6%, C[C@@H]1CCCCO[C@H](CN(C)C(=O)Nc2ccc(C(F)(F)F)cc2)[C@@H](C)CN([C@H](C)CO)C(=O)c2cc(NS(=O)(=O)c3ccc(Cl)cc3)ccc2O1 2.91%, C[C@@H]1CCCCO[C@@H](CN(C)C(=O)Cc2ccccc2)[C@@H](C)CN([C@@H](C)CO)C(=O)c2cc(NC(=O)Nc3ccc(F)cc3)ccc2O1 -29.6%, C[C@@H]1CN([C@H](C)CO)S(=O)(=O)c2ccc(/C=C/c3ccccc3)cc2O[C@@H]1CN(C)C(=O)NC1CCCC1 16%, C[C@@H]1CCCCO[C@H](CN(C)C(=O)Nc2ccc(F)cc2)[C@@H](C)CN([C@H](C)CO)C(=O)c2cc(NC(=O)Nc3ccc(F)cc3)ccc2O1 21%
